# Test results published in article PMC12864922, “TDP-43 directly inhibits mRNA accumulation in neurites through modulation of mRNA stability”.
# In all, about 9,900 sequences were measured (“r (bound/input frequency ratio)”: median about 0.7, highest 2% from about 6.5 on). What follows is part of a selection rich in the highest values, with near analogues and random picks from the rest.
# B1: ENSMUSG00000061578.946|Ksr2 (ssRNA)
# RNA: GGGAGUUCUACAGUCCGACGAUCGCUUCGAUAUCCGCAUGCUAAACAAGAAGACUGCAUGUUAACGCUCCUGCCACUGUUGCCCCUUCCUUUACCCUUGGCAGACAUUGCUAAUCAAUCUCAGCACAGUUUCCAACCACAGUCAUAGAACAUUUGCCACAAAGGCCCUGGAUGUGACUAUAUGUGCUGAGAAGGGAAGGUAGUUUUCCCCCAGAAAGUCCCUUCUAAUAAACAUUGAUGACUUUAGAAUCCAUGACUCAGAAUUUUCCAGAGACCCAAUCCCUCGGGGUCCACUUAGUGAUGGCUCUUGCGGUCGCACUAGUGUGGAAUUCUCGGGUGUCAAGG
# B2: ENSMUSG00000058297.101|Spock2|105:110 (ssRNA)
# RNA: GGGAGUUCUACAGUCCGACGAUCGCUUCGAUAUCCGCAUGCUAAUUUGAUAUGAAAGCCCCACCACGGUCUUGUGGUGAUGAGGCAGGACCUGUACACACAGCAAGGCUUACUAUCCGUCUCCUGACAUCCGAAGAGCUCGUCGCAGCACACACUAAUGGCCCUUGGGCUGCACGUGGUUAAGCAUAGCUGUCUCUGUGGCCCAACACAAAGAGGUAAACUUACUUAAAACACAGGGGUUUUGUUGCUGUUUGUUUUUUGUUAGUUUGUUUGUUGAUAAUUGGAUUGAGGAGUUAAUCCUCUGCUCUUGCGGUCGCACUAGUGUGGAAUUCUCGGGUGUCAAGG
# B3: ENSMUSG00000029636.282|Wasf3 (ssRNA)
# RNA: GGGAGUUCUACAGUCCGACGAUCGCUUCGAUAUCCGCAUGCUAGCGCCAUGGCCAUCCUGGAGCCUGCGCACACGUGGCCGCUGCUGUGACUCGCUGUCCUUGGUAAUUGGUGAGAGGCUUUUUCUUUCUUUCUCAGUUCUGCUUUUCCACACUGAGACCCACCAUGUUGACAUCAUCCUCGCGACGUUGACAUUUGAGCCUUUUGUUCUGUCUCCCAUGUGCCCUGUAGAACCCAGCACUCAUGUUUGGCAAAACUUUUUUUGGUAAGGUCCUUAUGCUCUCAGGGUGGAGGGAAGACAUUACUCUUGCGGUCGCACUAGUGUGGAAUUCUCGGGUGUCAAGG
# B4: ENSMUSG00000058297.560|Spock2 (ssRNA)
# RNA: GGGAGUUCUACAGUCCGACGAUCGCUUCGAUAUCCGCAUGCUAACCUGGGGGUGCAAAAGGAGAUUCAAGACAUCCGUACCAAGUCAGGCAGAGCUACCCGCUUCUCAGCCCGUGUCCCACUUAAAACCGUCCGAUGUGUAAUCACUGAGCUUAGAGUUAAACAUUGUGGUCAAGUGCUUGGGUUCCGUCUGUAGAUUUAAGUGCUGACGUUGUAUCUCUCAGUAAUUUUAGAUGUCUUUUAAAAAAUCUGAACAAGUGUUAGACCCGUGUGUGCGUUGGUGGGCACUCAAGCAUCCCGUGGGCUCUUGCGGUCGCACUAGUGUGGAAUUCUCGGGUGUCAAGG
# B5: ENSMUSG00000031028.59|Tub|169:181;199:203 (ssRNA)
# RNA: GGGAGUUCUACAGUCCGACGAUCGCUUCGAUAUCCGCAUGCUACCCAGUCCUGGGUCAGUCCCCUGCUGCAGUGGUGUUAUCACACCGGAAAGCCUCUUCACCUGGAGGUACAGAGGGAGAGGAAGCACAAGCCUGGCUGCUGUGGCUCAGCCAUCCACUCAGCCUACGAGUCAGAGACAGUGGGUGUCCCGGGAAGCAGGGGUACAGUGACACACACACAUACUACAGGGCACUCAAGCUCAUACUAGAAAAAGCUCUGGUGGUCAGCAGAAAGCACUCCCACUUCAAAAGGGCCCAUUAGGCUCUUGCGGUCGCACUAGUGUGGAAUUCUCGGGUGUCAAGG
# B6: ENSMUSG00000034801.92|Sos2 (ssRNA)
# RNA: GGGAGUUCUACAGUCCGACGAUCGCUUCGAUAUCCGCAUGCUACAGAGCAAGUCCCAGGACAGCCAGGGCUACACAAAAAAACCUUGUCUCAAAAGUCAAAAUACAAACAAAAGAGAGAAAAGGAAGGAAGGAAAGAAUUUGAAAUAUUAAAAUGCAAAAGCCCUUCACCAUAGCCCCCAGGUGAUCAGCAGCAUUGCUUCCUCGGCUCCCCAGUGCUGCCCUAGGCCAGUAUAAAGACUCUGUAUUGCACUGUAGACUCUGCUAGCAGACGGCACUGAGAGGAGCCAGCGCUCGAGGGCGUUCUCUUGCGGUCGCACUAGUGUGGAAUUCUCGGGUGUCAAGG
# B7: ENSMUSG00000090935.132|Synj2bp|162:172 (ssRNA)
# RNA: GGGAGUUCUACAGUCCGACGAUCGCUUCGAUAUCCGCAUGCUAUCUCUCUCUCACUCACCAUCUCUGACAUCCUCCCAUAUUCUUUCUCCUCCACAUAGCCAAUACAAGAUUUAAAGUGACUGCUUAUCACCCAAAACCCUGCUAUUCAAAAUCUCCUAUUCUAAUGGAAGAGUACAGGGGUUAUUUGAAGAAAAGCUGUGGUGCACACACACACGGGGAAGCCUUGCUUAGAAUGAAUGAGAAGUUACAUAUUUUACUAGGACUGCCAAUAAAAACUCAGCUAUCAUCCAAAGAGGAAAAGCCUCUUGCGGUCGCACUAGUGUGGAAUUCUCGGGUGUCAAGG
# B8: ENSMUSG00000029028.117|Lrrc47 (ssRNA)
# RNA: GGGAGUUCUACAGUCCGACGAUCGCUUCGAUAUCCGCAUGCUAGCUCCAAUGUGACUCUCCUGUCUCCUGUCCUCAUGGAUCACUCAGUAACUGCUGGGGAUGUUCUGAAUCAUGUGGCCUGUGGCCGUGCUGGAGAGUCAGGUUGAACGCAGGCAUUCUAUUGAACAGUAUUUAUUUUUCUACAACAUGUUAAUAGAAUUUUUUUUUAAAUCAGCUGUGCAUAGACAGUUGAGAACAUCAUGUUGUGAGUGUAAUCUUCUUAGAGCUUGUUUCCAGGCACCGUGCUGCCGCCAUGCUCCCAGCUCUUGCGGUCGCACUAGUGUGGAAUUCUCGGGUGUCAAGG
# B9: ENSMUSG00000029028.162|Lrrc47|217:221 (ssRNA)
# RNA: GGGAGUUCUACAGUCCGACGAUCGCUUCGAUAUCCGCAUGCUAGCCUUCCACGGCUGUGCUUGGAACUGUAGUGCUGGUCGUUGUUGGCACAUCUGCGCCUUGGCCAAGGAAGUUAUCUAUGUCCGUGUAGUCCUUUGUAGUCAGACAGAUGCUUCGUGGACUGUGCCUCACACAUGGCCCUGCAGGCUCCAUGUCAGCGUGUCCCACUAUUCAUGUCCCAUCUCUGUGCAUCCUGACUGCGCACAUCCCAUCUCCGCAACACAACGCAUCUGUACCAGCACACAGCUGCCAUCCCUCGAGCCCUCUUGCGGUCGCACUAGUGUGGAAUUCUCGGGUGUCAAGG
# B10: ENSMUSG00000004113.139|Cacna1b|48:52;226:230 (ssRNA)
# RNA: GGGAGUUCUACAGUCCGACGAUCGCUUCGAUAUCCGCAUGCUACACCAGUGAUCUCACGUCUCUUGUGGUCUUGGAGUCAAAUAGCACAUCAUACUAGAGAUGCGCUCAAGGGCCUGCCUUUCACCUACACUGUCACCAUAACAGGGACCAAAUCUGGAGGAUGUCCUUGCUGUUGAUUCUGGUUUUCAGUCACAACACUUUCACUGUUUGUCAUUUCUAUGUAGUUGAUCUAGAAAAAGCAGAAAUCAAAACAGGAAAGGAAAUGUUACACAAACUUUAAAAAAAAAGUCAACAUGUAGGAACUCUUGCGGUCGCACUAGUGUGGAAUUCUCGGGUGUCAAGG
# B11: ENSMUSG00000031028.90|Tub|13:17;146:150 (ssRNA)
# RNA: GGGAGUUCUACAGUCCGACGAUCGCUUCGAUAUCCGCAUGCUAGGCACUCAAGCUCAUACUAGAAAAAGCUCUGGUGGUCAGCAGAAAGCACUCCCACUUCAAAAGGGCCCAUUAGGCCCAAAGGGGGUUAGGAGUGGUAGGGAUAGGUGCGUGGCAGGUCCCUGCUAGGAUUGCAGGGGCCUGGCCAACACAAUUAGCUGGAGGCUUAGAAUGCUAGCUCAUUUGUUGCUACAGAUUUGCCCAGUGCUUGCACACGUAAGAACCCAGCUCUCAAGGCCAAAUAUCUGAGUGGAUGGGGAUGACUCUUGCGGUCGCACUAGUGUGGAAUUCUCGGGUGUCAAGG
# B12: ENSMUSG00000061578.112|Ksr2 (ssRNA)
# RNA: GGGAGUUCUACAGUCCGACGAUCGCUUCGAUAUCCGCAUGCUAACCCUUCUCCCAUUUUGUAAGAACACUGUUCUAACUCACCUCAUGCCCACGCUACCCUGGGCAACUGGAGAACACCAUAGCGUUUCAGCUGAUGUGACAUUUGGUGUGACCUUUACCAGUUCACCAUCAUUCAUGGCUUCCCCCAAAGUCCCGAGUCCUGAGAACCGGGGCUGUGGCAAGAGAGUUCUGGUGUGUUCUCUCUGUGGGGCUAGCAAUGCCGGGGUUAAGUUCUCCCUCGGUGAUGGAGACGGUCCUGGGUACUCUUGCGGUCGCACUAGUGUGGAAUUCUCGGGUGUCAAGG
# B13: ENSMUSG00000090935.58|Synj2bp (ssRNA)
# RNA: GGGAGUUCUACAGUCCGACGAUCGCUUCGAUAUCCGCAUGCUACACAGGUUACCAGUGCAGAAUGGACCUAUAGUACAUCGAGGUGAAGGAGAGCCAAGUGGAGUUCCUGUAGCUAUGGUGCUGCUACCAGUGUUUGCCCUCACCAUGGUAGCAGUUUGGGCCUUCGUGAGAUACCGAAAGCAGCUUUGAAAUGCUUGCUGUCUUCCAGUGUGUCCAAUGAACUCUCUCUCUCACUCACCAUCUCUGACAUCCUCCCAUAUUCUUUCUCCUCCACAUAGCCAAUACAAGAUUUAAAGUGACUGCUCUUGCGGUCGCACUAGUGUGGAAUUCUCGGGUGUCAAGG
# Biological target: TDP-43 (Homo sapiens, UniProt Q13148 1-414)
# Experiment: RNA Bind-n-Seq with designed 260-mer pool; 25 mM Tris-HCl, 150 mM KCl, 3 mM MgCl2, BSA (printed 500 mg/mL), 20 units/mL SUPERase IN; pH not stated; 500 nM RNA pool, 1 h, 4 C; TDP-43 5, 50, 500 nM; high values mean tight binding
# Conditions: protein: recombinant; tags: SBP (GST cleaved off with PreScission; pGEX-GST-SBP)
# Method in brief: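 In 25 mM Tris-HCl, 150 mM KCl, 3 mM MgCl2, BSA and SUPERase IN, 500 nM of an in vitro-transcribed 260-nt 3′ UTR oligo pool was incubated for 1 h at 4 °C with SBP-tagged TDP-43 (5, 50 or 500 nM) captured on streptavidin beads. RNA remaining after washes was biotin-eluted, reverse transcribed, PCR-amplified and sequenced. Binding, R, is the bound-sample abundance of each oligo, normalized to mapped reads, divided by its abundance in input. Each duplicate used a separate, independent protein batch.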
# Sequence of TDP-43 (Q13148 whole entry): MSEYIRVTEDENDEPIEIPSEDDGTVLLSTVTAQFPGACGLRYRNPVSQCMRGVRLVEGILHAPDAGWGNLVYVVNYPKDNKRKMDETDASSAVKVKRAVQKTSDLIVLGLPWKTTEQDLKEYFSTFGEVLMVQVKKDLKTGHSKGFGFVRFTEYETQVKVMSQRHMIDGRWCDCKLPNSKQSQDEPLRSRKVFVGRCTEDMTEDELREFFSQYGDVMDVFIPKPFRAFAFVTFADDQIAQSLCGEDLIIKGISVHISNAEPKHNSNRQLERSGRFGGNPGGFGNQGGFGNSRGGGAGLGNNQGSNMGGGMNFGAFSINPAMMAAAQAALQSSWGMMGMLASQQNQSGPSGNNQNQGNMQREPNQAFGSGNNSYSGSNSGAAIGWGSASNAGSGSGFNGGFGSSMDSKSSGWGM
row,Binder,binding signal
1,B1,0.389 R (bound/input frequency ratio)
2,B2,1.12 R (bound/input frequency ratio)
3,B3,0.86 R (bound/input frequency ratio)
4,B4,0.604 R (bound/input frequency ratio)
5,B5,0.754 R (bound/input frequency ratio)
6,B6,0.552 R (bound/input frequency ratio)
7,B7,0.765 R (bound/input frequency ratio)
8,B8,0.231 R (bound/input frequency ratio)
9,B9,0.706 R (bound/input frequency ratio)
10,B10,0.174 R (bound/input frequency ratio)
11,B11,1.27 R (bound/input frequency ratio)
12,B12,0.565 R (bound/input frequency ratio)
13,B13,1.69 R (bound/input frequency ratio)
